# The list is not random: actives were taken first. Their share in the collection is about 19%.
# HT1080NT lethal: kills 2HG-producing HT-1080-NT fibrosarcoma cells | HT-1080-NT fibrosarcoma viability, CellTiter-Glo ATP luminescence, 48 h | Potency, µM (doses to about 46.1 µM), inactives show at the top dose activity, negative = less viability, usual class: cytotoxic | 1.6% of 360,000 active | AID 686970;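 note: NT is the 2HG producing partner of a matched IDH1 knockdown line; potency is the fitted concentration of half-maximal effect; 0% = DMSO-treated cells and -100% = media-only wells without cells; nearly all actives have a fitted effect of over 55% in size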
#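 750 cells/well, RPMI + 5% FBS; 2 h settle, compound pin-transfer, 48 h at 37 degrees C. CellTiter-Glo 10 min RT, luminescence. Normalized to DMSO and media-only wells.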
# TDP1 cell noCPT: qHTS for Inhibitors of human tyrosyl-DNA phosphodiesterase 1 (TDP1): qHTS in cells in absence of CPT; DT40 Tdp1-/- hTDP1 cells, no CPT, ATP luminescence, 48 h; Potency, µM (doses to about 46.2 µM), for inactives: at the top dose activity change, negative = growth inhibition, usual class: inhibitors; 15% of 420,000 active; AID 686978, 2013; note: potency is the fitted concentration of half-maximal effect; nearly all actives have a fitted effect of over 55% in size
#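 Camptothecin absent (DMSO only). Human TDP1-complemented DT40 knockout cells, 400 cells/well, 37 °C for minimum 48 hr; ATP measured via CellTiter-Glo, 30 min dark incubation, luminescence.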
# uPA surface inh: blocks generation of uPA at the cell surface; 0.31% of 330,000 active; Potency, µM (doses to about 38.3 µM), for the others: top-dose activity change, negative = inhibition, hits mostly inhibitors; cell surface uPA generation assay, qHTS; active = well fitted inhibition curve with a large enough effect; inconclusive = small, poorly fitted or top-dose-only effect; inactive = no such curve, though single readings can be large or run the other way; tested in mouse RAW 264.7 cells; note: potency is the fitted concentration of half-maximal effect; nearly all actives have a fitted effect of over 55% in size
# HT1080 IDH1KD tx: toxicity to HT-1080 IDH1 knockdown cells (counter line); AID 686971; HT-1080 IDH1 knockdown viability, ATP luminescence, 48 h; 2% of 360,000 active; Potency, µM (top dose mostly 46.1 µM), inactives show at the highest dose activity, negative = toxicity, actives largely listed as cytotoxic;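 note: potency is the fitted concentration of half-maximal effect; 0% = DMSO wells and -100% = cell-free medium wells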
#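 After a 2 h attachment period, IDH1KD HT-1080 cells took pin-transferred compound for 48 h at 37 °C; ATP-based luminescence after 10 min room-temperature reagent incubation reported viability.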
# IL1B secr inh: blocks inflammasome-driven IL-1 beta release; THP-1 LPS/ATP IL-1B secretion, AlphaLISA, 16 h; stronger effect = lower value; 4.7% of 360,000 active; AID 743279; activity change, % at 57.5 µM; in the data active = activity change below about -50%; inconclusive = mostly about -30% to -49%
#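 Secreted IL-1B measured by AlphaLISA bead assay after 16 h compound exposure of THP-1 cells; compounds (final up to 57.5 uM) added 1 h before LPS (250 ng/mL) and ATP (1.25 mM) stimulation; lower signal means less secretion.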
# DT40 TDP1 CPT: DT40-hTDP1 cell growth loss with CPT. chicken DT40 Tdp1-/-;hTDP1 cells + 20 nM CPT, ATP luminescence, 48 h. Potency, µM (titrated, usually from 46.2 µM), without a hit: at the highest dose activity change, negative = growth inhibition, most hits filed as inhibitors. AID 686979. 12% of 420,000 active; note: potency is the fitted concentration of half-maximal effect; nearly all actives have a fitted effect of over 55% in size
#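 Chicken DT40 Tdp1-/- cells stably complemented with human TDP1 were seeded at 400 cells/well in medium containing 20 nM camptothecin, exposed to pin-transferred compounds, and grown at 37 °C for at least 48 hr. Viability was read as ATP luminescence.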
# * = called active by the depositor; ? = inconclusive; / = no result given; ! = not active in a repeat; [ ] = another dose, or the depositor's remark. Unless noted, calls come from the whole dose curve; as a rule, active = well fitted curve in the direction sought with a large enough effect; inconclusive = small, poorly fitted or top-dose-only effect, or another doubt; inactive = no such curve, though single readings can be large; an effect the other way counts as inactive or inconclusive. Unless noted, % is set by controls: 0 for no effect and ±100 for the full control effect.
SMILES,HT1080NT lethal,TDP1 cell noCPT,uPA surface inh,HT1080 IDH1KD tx,IL1B secr inh,DT40 TDP1 CPT
Cc1cccc(-c2nc(SCC(=O)Nc3ccc4c(c3)OCCO4)c(-c3ccccc3)[nH]2)c1,/,20.6µM*,/,/,/,?
Cc1ccc2c(CN3CCCCC3)cc(=O)oc2c1C,3.6%,3.8%,-1.3%,-0.2%,0.8,3.7%
COc1ccc(S(=O)(=O)N2CCC(C(=O)NCCN3CCOCC3)CC2)cc1,-11.7%,1.5%,1.2%,0.8%,-0.7,-6.4%
C=CCC(NC(=O)N(C)C)(C(=O)OC)C(C)O (centres undefined),5.3%,4.5%,/,4.4%,23.5,8.7%
CC(C)c1nc2cc(C(=O)N3CCN(c4cnccn4)CC3)ccc2o1,-4.0%,-9.5%,4.1%,6.5%,0.5,-9.3%
Cc1cc(C)c(NC(=O)CN2C(=O)CCSc3ccc(S(=O)(=O)N4CCCC4)cc32)c(C)c1,/,-21.4%,/,/,/,-8.1%
CC[C@H](C)C(=O)O[C@H]1CCC=C2C=C[C@H](C)[C@H](CC[C@@H]3C[C@@H](O)CC(=O)O3)[C@H]21,4.11µM*,14.6µM*!,1.26µM*,7.31µM*,4.7,?
NC(=O)CC(NC(=O)c1cccc(Br)c1)c1ccc(N2CCC(N3CCCC3)CC2)c([N+](=O)[O-])c1 (centres undefined),7.6%,-19.3%,9.4%,9.2%,-1.0,5.1%
Cc1ccc(C(c2sc3nc(-c4ccco4)nn3c2O)N2CCCC2)cc1 (centres undefined),/,0.7%,/,/,/,8.4%
Cc1nnsc1C(=O)Oc1ccccc1Cl,/,-17.9%,/,/,/,15.6%
COc1cc([N+](=O)[O-])cc(/C=N/NC(=O)CSc2ccccn2)c1O,?,?,2.2%,?,25.6,?
Cn1c(=O)c2c(nc(/C=C/c3cccc(Cl)c3)n2C)n(C)c1=O,13.3%,-1.9%,4.0%,10.2%,7.5,0.4%
O=C(c1cc(C(F)(F)F)cc(C(F)(F)F)c1)N1CCC2(CCCN(c3ccncc3)C2)CC1,/,20.6µM*,/,/,/,?
CCc1nc2ccc(C(=O)NC3CCN(Cc4ccccc4)CC3)cn2c1N(C)Cc1cc2ccccc2s1,16.4µM*,20.6µM*,/,?,-65.9*,25.9µM*
CCOC(=O)Cn1c(=O)oc2cc(S(=O)(=O)N3CCC(C(=O)OCC)CC3)ccc21,/,2.8%,/,/,/,7.1%
Cc1cc2nc(-c3ccc(SCc4ccccc4C#N)nc3)[nH]c2cc1C,?,15.8µM*,-6.2%,-25.4%,?,?
CC1CN(C(=O)/C=C/c2ccccc2[N+](=O)[O-])CC(C)O1 (centres undefined),12.7%,-2.8%,-0.9%,16.2%,3.5,-3.0%
COc1cccc(CNC(=O)c2ccc(C(=O)NCc3cccc(OC)c3)cc2)c1,-26.4%,15.9%,5.6%,?,10.3,7.5%
Cc1cccc(N2C(=O)C(CC(=O)Nc3ccccc3)N(C3CCCCC3)C2=O)c1 (centres undefined),/,?,/,/,/,-20.8%
O=c1cc(-c2ccccc2)oc2ccc(Cl)cc12,17.8%,-3.6%,7.2%,?,27.8,1.1%
O=C(O)C1CCCCN1c1ccccc1[N+](=O)[O-] (centres undefined),22.5%,13.8%,/,17.8%,13.6,0.6%
CN(C)C(=S)Nc1cccc(F)c1,-3.6%,-14.6%,14.9%,3.1%,10.0,4.5%
Cc1ccc2nc(NC(=O)c3ccccn3)sc2c1,14.6µM*,6.51µM*,-27.2%,2.31µM*,-101.9*,4.61µM*
CCOC(=O)CN1C(=O)C(Sc2n[nH]c(-c3ccccc3)n2)CCc2ccccc21 (centres undefined),?,20.6µM*,1.3%,-3.1%[9.24 µM],?,20.6µM*
CC(=O)c1cc(F)c(N2CCCC2)cc1C,3.7%,20.6µM*,-3.3%,0.0%,-13.0,20.6µM*
SMILES,HT1080NT lethal,TDP1 cell noCPT,uPA surface inh,HT1080 IDH1KD tx,IL1B secr inh,DT40 TDP1 CPT
Cc1noc(C)c1S(=O)(=O)N1CCCN(C(=O)/C=C/c2ccccc2F)CC1,5.8%,?,-0.1%,-0.4%,-4.9,-14.2%
CCOc1ccc(C(=O)Nc2ccc3nc(Nc4cccc(C(F)(F)F)c4)cc(C)c3c2)cc1OCC,/,5.17µM*,/,/,/,18.4µM*
O=C(CN1C(=O)NC2(CCc3ccccc32)C1=O)NCc1cccc(C(F)(F)F)c1 (centres undefined),5.9%,-21.2%,-8.3%,-16.3%,17.1,-0.9%
COc1cccc(CN(C)CC2CCCN(CCc3ccccc3C)C2)c1 (centres undefined),?,18.4µM*,-23.9%,?,-25.5,?
O=C1Nc2ccc([N+](=O)[O-])cc2OC1CCN1CCN(Cc2ccc3c(c2)OCO3)CC1 (centres undefined),-23.7%,?,4.6%,-19.6%,-50.6*,12.8%
Cc1ccc(C(=O)Nc2nc3ccc(S(C)(=O)=O)cc3s2)o1,20.6µM*,11.6µM*,-11.6%,?,3.0,10.3µM*
CCN(CC)c1ccc(C(NC(=O)C(C)C)c2ccc3cccnc3c2O)cc1 (centres undefined),?,2.91µM*,/,?,80.5,2.91µM*
CCCc1nc2cc(C)c(Br)c(C)n2c1Cc1ccc(OC)cc1C,?,?,/,?,47.1,?
S=c1[nH]nc(C2CC2c2ccc(Cl)cc2)n1-c1ccc(Cl)cc1 (centres undefined),-6.7%,?,-3.2%,-11.0%,-102.2*,?
CN(C)c1ccc(CNC(=O)C2CCN(S(=O)(=O)c3cn(C)cn3)CC2)cc1,/,-22.5%,/,/,/,1.1%
Cc1ccc(S(=O)(=O)N2[C@@H](c3ccc(Br)cc3)C(C(=O)O)=CC[C@H]2c2ccc(Cl)c(Cl)c2)cc1,-19.6%,-28.2%,-18.6%,-20.9%,3.6,-14.6%
COc1ccc(S(=O)(=O)N(C(=O)c2ccncc2)c2ccc3oc4c(c3c2)CCCC4)cc1,-21.1%,20.6µM*,-5.2%,?,22.6,18.4µM*
CN1CCN(CCCNC(=S)Nc2ccc(F)c(Cl)c2)CC1,-5.3%,1.0%,-1.3%,-15.1%,?,0.4%
Cc1nn(CC(=O)NNC(=O)c2ccccc2F)c([N+](=O)[O-])c1Br,?,-0.4%,-0.8%,12.1%,-10.6,5.5%
COc1cc2ccccc2cc1C(=O)Nc1cccnc1,-1.3%,?,-11.4%,-4.1%,0.0,-11.5%
CCCCCC(=O)NNC(=S)NC(=O)c1cccc([N+](=O)[O-])c1,-2.2%,13µM*,2.1%,-9.8%,33.0,14.6µM*
CCOc1ccc(CCNC(=O)CS(=O)(=O)Cc2nc(-c3ccccc3F)oc2C)cc1,-21.8%,11.6µM*,0.3%,-15.9%,-60.7*,?
COc1cc(CN2CCC(n3nccc3NC(=O)C3CC3)CC2)cc(OC)c1,-5.4%,-1.8%,6.3%,-6.0%,5.6,-3.0%

# Source: PubChem (National Center for Advancing Translational Sciences (NCATS))
